This note sets out measurements from PubChem BioAssay AID2751 (The Scripps Research Institute Molecular Screening Center, 2010).

Each structure is given as a SMILES string. Screen size: about 320,000 compounds; about 2,200 (0.69%) were called active. No stated cut-off is given here; in the data, active means inhibition above about 43%; inactive means the rest. The full list was thinned out, with actives kept by preference.

In the test the target is Prolyl endopeptidase-like (Homo sapiens) (UniProt Q4J6C6). Kind of test: PREPL enzyme inhibitors, primary screen, biochemical, fluorescence polarization (AID 2751).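 Further: 0% = enzyme with DMSO and 100% = wells lacking enzyme.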 Conditions: recombinant PREPL, fluorescence polarization activity-based probe; at 5.96 µM; hits give high values. A general note: Polarisation of emitted light reports the rotation of a fluorescent probe.
Sequence of Prolyl endopeptidase-like (Homo sapiens) (Q4J6C6 whole entry, looked up): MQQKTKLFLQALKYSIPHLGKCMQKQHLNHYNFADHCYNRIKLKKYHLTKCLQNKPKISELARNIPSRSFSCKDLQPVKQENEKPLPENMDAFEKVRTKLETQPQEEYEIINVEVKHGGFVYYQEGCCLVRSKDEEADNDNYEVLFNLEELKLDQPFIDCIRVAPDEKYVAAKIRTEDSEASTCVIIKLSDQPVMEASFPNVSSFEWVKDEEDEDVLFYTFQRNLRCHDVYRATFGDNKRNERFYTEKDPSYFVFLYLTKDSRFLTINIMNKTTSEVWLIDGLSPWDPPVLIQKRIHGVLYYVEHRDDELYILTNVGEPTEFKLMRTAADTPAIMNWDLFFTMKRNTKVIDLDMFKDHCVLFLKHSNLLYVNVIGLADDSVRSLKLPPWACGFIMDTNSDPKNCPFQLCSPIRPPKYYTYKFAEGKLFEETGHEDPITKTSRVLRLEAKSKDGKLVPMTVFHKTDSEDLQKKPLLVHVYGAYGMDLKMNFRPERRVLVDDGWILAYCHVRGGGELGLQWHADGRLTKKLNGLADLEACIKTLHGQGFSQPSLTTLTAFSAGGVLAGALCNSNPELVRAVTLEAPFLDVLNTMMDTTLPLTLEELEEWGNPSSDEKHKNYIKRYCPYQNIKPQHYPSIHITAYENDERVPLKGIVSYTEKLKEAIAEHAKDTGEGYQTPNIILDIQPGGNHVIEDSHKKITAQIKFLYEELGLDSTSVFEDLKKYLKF
For `CC(OC(=O)/C=C/c1ccccc1)C(=O)NC1CCCCC1C` (stereo not given), the inhibition is -7.55% (inactive).
In the case of `O=C(c1cccc(C(=O)N2CCN(c3ccc(F)cc3)CC2)c1)N1CCN(c2ccc(F)cc2)CC1` it was 62.3% (active); in that of `CC(CC(=O)N1CCN(c2ccccc2)CC1)c1ccccc1` (stereo not given), -0.94% (inactive); in that of `CC[C@@H](C)[C@@H]1CN([C@@H](C)CN2CCC[C@H]2CN2C(N)=NC[C@H]2C(C)C)C(=N)N1CCc1ccc(Cl)c(Cl)c1`, 63.3% (active).
In the case of `N=c1n(Cc2ccc(Cl)cc2)c2ccccc2n1CC(O)c1ccco1` (stereo not given) it was 16.6% (inactive); in that of `CCC/C(C)=N\Nc1nc2c(c(=O)n(C)c(=O)n2C)n1C`, 11.5% (inactive).
`O=S(=O)(O)CCN1CCOCC1`: the inhibition was 25.7% (inactive).
In the case of `CC1CCC2(CC1)NC(=O)N(Cc1nnc(-c3cccs3)o1)C2=O` (stereo not given), the inhibition is 11.6% (inactive).
The same measure for `Cc1ccc(N2CCN(/N=C/c3cccs3)CC2)cc1`: 10.6% (inactive); for `COc1ccc(/C=C(\NC(=O)c2ccc(OCC(C)C)cc2)C(=O)OCc2ccco2)cc1`: -0.54% (inactive).
`CN(C)c1nccc(NCc2ccccc2)c1C#N`: the inhibition was 3.08% (inactive).
The same measure for `COc1ccc(OC)c(CN2CCN(C(=O)CNC(=O)c3cc(C)cc(C)c3)CC2)c1`: 5.26% (inactive).
Turning to `CCCc1cc(=O)[nH]c2nnc(SCC(=O)Nc3nnc(SCC)s3)n12`, the inhibition was 0.4% (inactive).
In the case of `NC(=O)c1cc2ccccc2o/c1=N/NC(=O)c1cccc(F)c1` it was 11.6% (inactive).
The same measure for `O=C(Nc1c2c(nn1-c1ccccc1)CS(=O)(=O)C2)C1CCCC1`: 11.5% (inactive).
As to `CC(NC(=O)COC(=O)Cn1cc(C(F)(F)F)ccc1=O)c1ccccc1` (stereo not given), the inhibition is 4.36% (inactive).
In the case of `C[C@H](NC(=O)c1ccccc1Cl)C(=O)OCC(=O)N1CCN(c2ccccc2)CC1` it was 13.3% (inactive); in that of `CNCC[C@H](Oc1ccc(C(F)(F)F)cc1)c1ccccc1`, 59% (active); in that of `CC(C)Cc1nc(N2CCOCC2)c(C#N)c2c1CCC2`, 2.59% (inactive).
As for `Cc1ccc(S(=O)(=O)C2C(=O)NC3(C)CC2c2ccccc2O3)cc1` (stereo not given), the inhibition was -1.08% (inactive).
As to `COc1ccccc1C(=O)NCc1nnc(SC(C)C(=O)Nc2nccs2)n1C` (stereo not given), the inhibition is -8.82% (inactive).
Consider `Cc1nn(CC(=O)Nc2ccc3c(c2)nc(CN2CCCCC2)n3C)c(=O)c2ccccc12`, for which the inhibition was 1.33% (inactive).
In the case of `CCN(C[C@H]1N[C@@](CC)(C(=O)OC)[C@H]2C(=O)N(Cc3ccccc3)C(=O)[C@@H]12)S(=O)(=O)c1ccccc1` it was 16.9% (inactive); in that of `CC(C)(C)Nc1nc(-c2ccccn2)nc2ccccc12`, 47.1% (active).
`Cc1snc(SCc2c(F)cccc2Cl)c1C#N`: the inhibition is 10% (inactive).
On to `O=C(OCC1OC(Oc2ccc(O)cc2)C(O)C(O)C1O)c1ccccc1` (stereo not given), for which the inhibition was 9.62% (inactive).
In the case of `C#CCOCCOCCOCCNc1nc(N2CCN(C(=O)CCCCCCCCCCNC(=O)[C@H]([C@@H](C)CC)n3cc(CCCCN=C(N)N)nn3)CC2)nc(N2CCN(C(=O)CCCCCCCCCCNC(=O)[C@H](CO)n3cc(CCCSC)nn3)CC2)n1` it was 29.9% (inactive); in that of `COc1ccc(NC(C)=O)cc1NC(=O)CN1CCN(C2c3ccccc3-c3ccccc32)CC1`, 43.8% (active).
As for `COc1cc2c(cc1O)[C@H](Cc1ccc(Oc3cc(C[C@@H]4NCCc5cc(OC)c(O)cc54)ccc3O)cc1)NCC2`, the inhibition was 46.2% (active).
For `O=C(CNC(=O)c1ccc(F)cc1)c1ccccc1`, the inhibition is -2.4% (inactive).
In the case of `Cn1cnc(S(=O)(=O)Nc2ccc3c(c2)OCCO3)c1` it was -9.35% (inactive); in that of `CCN(CC)CCn1c2c(c(SCC(=O)Nc3ccc(C(C)C)cc3)nc1=O)CCC2`, 23.1% (inactive); in that of `O=C(CN1CCOCC1)Nc1c2c(nc3c1CCC3)CCC2`, -8.04% (inactive).
In the case of `O=C1c2ccccc2C(=O)c2c1cccc2N1CCN(CCO)CC1` it was 10% (inactive).
The same measure for `CN1CCN(c2ccc(NC(=O)COc3ccc(Cl)cc3Cl)cc2)CC1`: 54.8% (active); for `C=CC(=O)OCCOCCOCCOCCOC(=O)C=C`: -0.81% (inactive).
Regarding `CCOc1ccc(N2C(=O)/C(=C/c3ccc(C)o3)N(C)C2=S)cc1`, the inhibition was 6.35% (inactive).
The same measure for `O=c1oc(-c2ccccc2NS(=O)(=O)c2ccc(Cl)cc2)nc2ccccc12`: 6.42% (inactive); for `O=C1c2ccccc2C(=O)c2c1cccc2N1CCN(Cc2ccccc2)CC1`: 34.3% (inactive).
In the case of `CCCCN(C(=O)c1ccc(C)o1)c1c(N)n(CCCC)c(=O)[nH]c1=O` it was -0.55% (inactive); in that of `O=C(C1CCCN1S(=O)(=O)c1ccc(Br)cc1)N1CCOCC1` (stereo not given), 12.8% (inactive); in that of `C[N+](C)(CCCCCC[N+](C)(C)CCCN1C(=O)c2cccc3cccc(c23)C1=O)CCCN1C(=O)c2cccc3cccc(c23)C1=O`, 47.7% (active).
As to `O=C(OCC(=O)N1CCN(c2ccccc2)CC1)c1ccc([N+](=O)[O-])s1`, the inhibition was 54.8% (active).
The same measure for `O=C(c1cccc(F)c1)N1CCN(c2ccc([N+](=O)[O-])c(N3CCCCC3)c2)CC1`: 16.6% (inactive).
Consider `CC(=O)N1CCN(c2ccc(NCc3ccc(C(C)C)cc3)cc2)CC1`, for which the inhibition was 66.9% (active).
The same measure for `CCn1nc(C(=O)NNS(=O)(=O)c2cc(/C=C/C(=O)O)cc(OC)c2OC)c2ccccc2c1=O`: 1.44% (inactive).
The same measure for `COc1c(O)ccc2c1CN1CCc3cc4c(cc3C1C2)OCO4` (stereo not given): 16.4% (inactive); for `COc1ccc(C(=O)COC(=O)c2ccc([N+](=O)[O-])s2)cc1OC`: 34.6% (inactive); for `O=C(OCC1O[C@@H](OC(=O)c2cc(O)c(O)c(O)c2)[C@@H](OC(=O)c2cc(O)c(O)c(O)c2)[C@@H](OC(=O)c2cc(O)c(O)c(O)c2)[C@@H]1OC(=O)c1cc(O)c(O)c(O)c1)c1cc(O)c(O)c(O)c1` (stereo not given in full): 87.5% (active).
With `CN(C)c1ccc(C(CNC(=O)c2ccc(F)cc2)c2c[nH]c3ccccc23)cc1` (stereo not given), the inhibition is 55.9% (active).
In the case of `CN1CCC(OC(=O)COc2ccc(Cl)cc2Cl)CC1` it was -6% (inactive); in that of `CC(C)N(Cc1ccccc1)C(=O)COC(=O)c1cnccn1`, -8.35% (inactive); in that of `NC(=O)COc1ccc(/C=N/NC(=O)C2CCCN2S(=O)(=O)c2ccc(Cl)cc2)cc1` (stereo not given), 11% (inactive).
For the compound `Cc1ccc(OCC(=O)Nc2ccc(N3CCN(C(=O)c4ccco4)CC3)cc2)c(C)c1`, the inhibition was 55% (active).
For `CCC(=O)N1c2ccc(S(=O)(=O)NCc3ccco3)cc2CC1C` (stereo not given), the inhibition is -3.18% (inactive).
In the case of `Cc1ccc(C)c(NC(=O)C2Cc3ccccc3CN2C(=O)OCc2ccccc2)c1` (stereo not given), the inhibition is -31.7% (inactive).
As to `COc1ccccc1CNC(=O)CSc1nc(=O)n(Cc2ccncc2)c2c1CCC2`, the inhibition was 2.55% (inactive).
For the compound `O=C(NCc1ccccn1)c1ccc2nc(-c3ccco3)c(-c3ccco3)nc2c1`, the inhibition was 46.4% (active).
In the case of `COc1ccc(/C=N/N=C/c2c[nH]c(=O)c(C#N)c2Nc2ccccc2)cc1` it was 5.21% (inactive); in that of `O=C(NCC(=O)N1CCN(c2ccccc2F)CC1)c1cccs1`, 3.72% (inactive).

For orientation: inhibition means the relative decrease from the control value, in per cent.
